According to the supplement of paper PMC10849652:
Targets with a hit are over-represented here; the source holds about 8,800 in all. About 0.5% of all pairs of compound and target were hits.

Tests used:
Test in all cases: log2 fold change, soluble protein after heating vs DMSO (PISA); higher = thermal stabilisation; K562 lysate, 10 uM; active = over 0.2 and 3.5 SD of the protein, either way, in both replicates (recomputed)
[1] = compound: Cc1cn(-c2cc(NC(=O)c3ccc(C)c(Nc4nccc(-c5cccnc5)n4)c3)cc(C(F)(F)F)c2)cn1 [nilotinib]
Method in brief: (§1)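 To prepare the extract, K562 pellets were dounce-homogenised in PBS pH 7.4 with 1 mM MgCl2, giving crude material at 1 mg/mL protein. This was treated with 10 μM compound for 30 min, then heated in aliquots for 3 min over 48°C-58°C before pooling and addition of NP-40 to 0.5% at 4°C. Centrifugation at 21,000xg for 90 min left soluble protein in the supernatant, which TMTpro 16plex LC-MS/MS quantified with equalised channel sums. Results are log-two fold changes in thermal stability compared with solvent controls, from duplicates.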

[2] = compound: Cc1nc(Nc2n[nH]c3c2CN(C(=O)N[C@H](CN(C)C)c2ccccc2)C3(C)C)c2sccc2n1
Method in brief: as §1

[3] = compound: Cc1nc(Nc2ncc(C(=O)Nc3c(C)cccc3Cl)s2)cc(N2CCN(CCO)CC2)n1 [dasatinib]
Method in brief: as §1

[4] = compound: Cc1ncc(-c2ccnc(Nc3ccc(S(C)(=O)=O)cc3)n2)n1C(C)C
Method in brief: as §1

[5] = compound: Cn1cc(-c2ccc3c(c2)CCN3C(=O)Cc2cccc(C(F)(F)F)c2)c2c(N)ncnc21
Method in brief: as §1

[6] = compound: Cn1cc(CNCC2CCN(c3ncc(C(=O)NO)cn3)CC2)c2ccccc21 [quisinostat]
Method in brief: as §1

[7] = compound: Cn1cncc1[C@@](N)(c1ccc(Cl)cc1)c1ccc2c(c1)c(-c1cccc(Cl)c1)cc(=O)n2C [tipifarnib]
Method in brief: as §1

[8] = compound: NC(=O)Nc1cc(-c2cccc(F)c2)sc1C(=O)N[C@H]1CCCNC1
Method in brief: as §1

[9] = compound: NC(=O)c1cnc(N[C@@H]2CCCC[C@@H]2N)nc1Nc1cccc(-n2nccn2)c1
Method in brief: as §1

[10] = compound: NC1(c2ccc(-c3nc4ccn5c(=O)[nH]nc5c4cc3-c3ccccc3)cc2)CCC1
Method in brief: as §1

Measured: log2 fold change

NUP205 (UniProt Q92621)
inactive: [1] -0.014 | [2] 0.004 | [3] -0.04 | [4] 0.008 | [5] 0.04 | [6] -0.041 | [7] -0.027 | [8] 0.052 | [9] 0.047 | [10] -0.012

NUP160 (UniProt Q12769)
Chain of UniProt Q12769 (Q12769 whole entry, looked up): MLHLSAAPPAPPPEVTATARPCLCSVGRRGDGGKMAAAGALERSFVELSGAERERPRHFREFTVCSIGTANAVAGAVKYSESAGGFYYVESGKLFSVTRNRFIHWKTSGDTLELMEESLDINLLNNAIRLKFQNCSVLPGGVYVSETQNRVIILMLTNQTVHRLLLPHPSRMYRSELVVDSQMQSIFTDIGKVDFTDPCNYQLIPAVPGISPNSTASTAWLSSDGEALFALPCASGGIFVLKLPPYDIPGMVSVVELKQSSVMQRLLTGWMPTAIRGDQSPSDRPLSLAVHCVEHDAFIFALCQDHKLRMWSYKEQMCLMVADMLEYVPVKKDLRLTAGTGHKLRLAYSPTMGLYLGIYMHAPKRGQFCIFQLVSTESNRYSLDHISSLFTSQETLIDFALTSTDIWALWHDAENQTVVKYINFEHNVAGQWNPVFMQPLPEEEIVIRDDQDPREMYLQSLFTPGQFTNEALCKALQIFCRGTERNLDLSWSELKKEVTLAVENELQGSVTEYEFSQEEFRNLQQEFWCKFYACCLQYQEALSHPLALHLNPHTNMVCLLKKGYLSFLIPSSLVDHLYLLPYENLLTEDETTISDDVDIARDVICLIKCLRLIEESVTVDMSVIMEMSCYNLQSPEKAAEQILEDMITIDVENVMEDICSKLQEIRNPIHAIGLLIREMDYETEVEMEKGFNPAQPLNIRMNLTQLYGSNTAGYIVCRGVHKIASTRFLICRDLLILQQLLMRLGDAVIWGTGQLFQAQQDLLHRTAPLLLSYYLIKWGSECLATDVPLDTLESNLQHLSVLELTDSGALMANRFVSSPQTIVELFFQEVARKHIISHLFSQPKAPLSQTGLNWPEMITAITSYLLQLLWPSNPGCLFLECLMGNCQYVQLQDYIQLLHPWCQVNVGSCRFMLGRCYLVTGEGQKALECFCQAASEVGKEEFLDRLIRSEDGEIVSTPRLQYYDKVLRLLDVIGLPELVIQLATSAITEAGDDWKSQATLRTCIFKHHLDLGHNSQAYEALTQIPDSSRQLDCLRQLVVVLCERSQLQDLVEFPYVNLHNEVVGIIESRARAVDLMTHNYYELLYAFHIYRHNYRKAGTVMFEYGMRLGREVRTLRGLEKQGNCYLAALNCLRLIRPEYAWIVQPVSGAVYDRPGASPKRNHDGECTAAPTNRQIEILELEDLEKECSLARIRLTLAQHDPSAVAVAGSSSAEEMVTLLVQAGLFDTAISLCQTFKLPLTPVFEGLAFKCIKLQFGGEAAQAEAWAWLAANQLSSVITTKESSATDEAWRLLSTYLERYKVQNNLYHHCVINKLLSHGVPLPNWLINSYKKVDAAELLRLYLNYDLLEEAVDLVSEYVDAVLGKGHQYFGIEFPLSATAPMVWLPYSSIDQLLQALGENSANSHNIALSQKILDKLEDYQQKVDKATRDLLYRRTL
inactive: [1] 0.014 | [2] -0.025 | [3] -0.092 | [4] -0.032 | [5] 0.021 | [6] -0.032 | [7] -0.031 | [8] 0.009 | [9] 0.002 | [10] -0.018

PAN2 isoform 2 (UniProt Q504Q3)
inactive: [1] 0.072 | [2] 0.013 | [3] -0.012 | [4] 0.046 | [5] 0.079 | [6] -0.036 | [7] -0.049 | [8] 0.056 | [9] 0.02 | [10] -0.028

NOSTRIN (UniProt Q8IVI9)
inactive: [1] -0.015 | [2] -0.02 | [3] -0.022 | [4] 0.03 | [5] 0.01 | [6] -0.031 | [7] -0.008 | [8] 0.01 | [9] -0.018 | [10] 0.064

MT-ND1 (UniProt P03886)
inactive: [1] -0.054 | [2] 0.005 | [3] 0.018 | [4] -0.074 | [5] 0.035 | [6] -0.094 | [7] -0.125 | [8] 0.033 | [9] -0.024 | [10] -0.059

NOSIP (UniProt Q9Y314)
Chain of UniProt Q9Y314 (Q9Y314 whole entry, looked up): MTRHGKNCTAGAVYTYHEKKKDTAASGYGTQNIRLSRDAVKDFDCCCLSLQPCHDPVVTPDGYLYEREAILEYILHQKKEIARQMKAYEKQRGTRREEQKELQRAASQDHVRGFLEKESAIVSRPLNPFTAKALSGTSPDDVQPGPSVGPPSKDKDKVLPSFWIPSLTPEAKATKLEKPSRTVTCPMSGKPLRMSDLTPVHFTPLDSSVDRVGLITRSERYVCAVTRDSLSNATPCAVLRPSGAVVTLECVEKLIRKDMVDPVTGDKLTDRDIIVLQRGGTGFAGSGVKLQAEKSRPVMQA
inactive: [1] 0.005 | [2] 0.009 | [3] -0.018 | [4] 0.027 | [5] -0.019 | [6] -0.151 | [7] -0.021 | [8] 0.003 | [9] -0.015 | [10] 0.006

MYO9A isoform 4 (UniProt B2RTY4)
Chain of UniProt B2RTY4 (B2RTY4 whole entry, looked up): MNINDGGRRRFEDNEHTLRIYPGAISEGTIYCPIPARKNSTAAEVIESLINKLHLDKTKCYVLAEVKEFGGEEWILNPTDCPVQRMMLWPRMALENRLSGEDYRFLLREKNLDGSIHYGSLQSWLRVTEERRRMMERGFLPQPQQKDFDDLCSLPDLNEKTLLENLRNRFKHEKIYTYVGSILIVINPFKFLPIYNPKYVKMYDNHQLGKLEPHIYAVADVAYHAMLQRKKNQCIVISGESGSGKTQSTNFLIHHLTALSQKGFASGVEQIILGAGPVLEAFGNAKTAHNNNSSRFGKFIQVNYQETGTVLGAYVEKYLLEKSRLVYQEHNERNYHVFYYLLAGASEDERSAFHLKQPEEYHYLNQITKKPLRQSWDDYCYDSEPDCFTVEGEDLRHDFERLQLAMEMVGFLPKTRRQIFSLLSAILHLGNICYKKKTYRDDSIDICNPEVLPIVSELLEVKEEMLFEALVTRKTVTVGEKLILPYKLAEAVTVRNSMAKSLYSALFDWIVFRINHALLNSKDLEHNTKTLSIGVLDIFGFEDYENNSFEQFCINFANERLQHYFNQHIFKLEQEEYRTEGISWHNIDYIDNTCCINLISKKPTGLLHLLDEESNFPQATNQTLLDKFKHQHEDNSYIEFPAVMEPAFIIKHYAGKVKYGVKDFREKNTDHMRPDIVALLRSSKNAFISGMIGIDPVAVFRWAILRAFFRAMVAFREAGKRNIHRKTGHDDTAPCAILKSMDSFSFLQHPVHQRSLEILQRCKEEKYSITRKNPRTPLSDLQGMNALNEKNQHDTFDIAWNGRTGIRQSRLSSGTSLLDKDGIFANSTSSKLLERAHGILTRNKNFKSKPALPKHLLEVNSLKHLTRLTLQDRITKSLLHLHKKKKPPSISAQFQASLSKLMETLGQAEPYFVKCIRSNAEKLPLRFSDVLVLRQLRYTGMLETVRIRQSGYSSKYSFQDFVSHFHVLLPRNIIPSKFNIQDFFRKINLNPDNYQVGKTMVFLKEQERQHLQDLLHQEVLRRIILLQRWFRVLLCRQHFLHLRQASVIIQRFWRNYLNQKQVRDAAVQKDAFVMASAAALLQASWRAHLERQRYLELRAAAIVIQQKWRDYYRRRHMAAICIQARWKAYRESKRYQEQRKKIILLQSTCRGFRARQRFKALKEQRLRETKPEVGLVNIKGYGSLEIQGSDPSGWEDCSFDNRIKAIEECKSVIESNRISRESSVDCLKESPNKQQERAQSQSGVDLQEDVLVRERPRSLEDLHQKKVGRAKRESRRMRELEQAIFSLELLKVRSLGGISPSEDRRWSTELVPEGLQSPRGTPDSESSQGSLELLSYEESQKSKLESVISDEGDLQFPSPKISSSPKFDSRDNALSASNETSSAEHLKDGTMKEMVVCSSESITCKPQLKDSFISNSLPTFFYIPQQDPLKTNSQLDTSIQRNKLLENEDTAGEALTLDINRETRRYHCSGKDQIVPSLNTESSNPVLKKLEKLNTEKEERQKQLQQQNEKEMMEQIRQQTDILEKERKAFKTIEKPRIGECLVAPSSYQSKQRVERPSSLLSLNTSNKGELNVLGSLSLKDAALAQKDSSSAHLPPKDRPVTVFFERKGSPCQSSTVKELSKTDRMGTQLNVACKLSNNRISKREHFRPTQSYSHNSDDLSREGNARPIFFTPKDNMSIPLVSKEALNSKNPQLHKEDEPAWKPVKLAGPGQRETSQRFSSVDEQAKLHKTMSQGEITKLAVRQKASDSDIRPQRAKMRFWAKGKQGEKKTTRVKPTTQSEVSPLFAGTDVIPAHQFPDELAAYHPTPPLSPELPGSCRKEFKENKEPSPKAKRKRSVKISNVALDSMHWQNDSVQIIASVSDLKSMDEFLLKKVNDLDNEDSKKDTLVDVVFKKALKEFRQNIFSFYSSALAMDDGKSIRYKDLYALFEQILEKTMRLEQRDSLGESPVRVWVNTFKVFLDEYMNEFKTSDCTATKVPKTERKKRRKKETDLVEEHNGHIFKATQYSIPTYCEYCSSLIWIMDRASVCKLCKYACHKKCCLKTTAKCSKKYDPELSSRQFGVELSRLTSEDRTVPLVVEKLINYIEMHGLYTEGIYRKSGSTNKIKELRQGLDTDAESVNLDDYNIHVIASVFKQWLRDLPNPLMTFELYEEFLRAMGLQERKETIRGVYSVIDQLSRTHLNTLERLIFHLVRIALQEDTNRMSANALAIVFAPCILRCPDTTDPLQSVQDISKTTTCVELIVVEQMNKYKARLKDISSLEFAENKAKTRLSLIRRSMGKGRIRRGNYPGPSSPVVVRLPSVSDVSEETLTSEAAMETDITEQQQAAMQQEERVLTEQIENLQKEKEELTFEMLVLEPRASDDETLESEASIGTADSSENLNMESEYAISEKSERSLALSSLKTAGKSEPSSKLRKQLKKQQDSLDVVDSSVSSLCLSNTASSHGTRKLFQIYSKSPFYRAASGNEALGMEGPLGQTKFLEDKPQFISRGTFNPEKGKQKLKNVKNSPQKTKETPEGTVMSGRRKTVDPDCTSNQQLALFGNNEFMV
inactive: [1] 0.059 | [2] -0.044 | [3] -0.176 | [4] 0 | [5] 0.052 | [6] -0.074 | [7] -0.005 | [8] 0.112 | [9] 0.039 | [10] -0.112

NAA38 isoform 2 (UniProt Q9BRA0)
Chain of UniProt Q9BRA0 (Q9BRA0 whole entry, looked up): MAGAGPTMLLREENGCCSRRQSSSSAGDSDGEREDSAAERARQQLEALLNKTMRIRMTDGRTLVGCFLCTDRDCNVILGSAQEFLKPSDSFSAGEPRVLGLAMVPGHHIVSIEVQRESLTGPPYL
inactive: [1] -0.024 | [2] 0.059 | [3] -0.014 | [4] -0.007 | [5] 0.001 | [6] 0.03 | [7] -0.03 | [8] 0.027 | [9] 0.016 | [10] -0.019

NFKBIB (UniProt Q15653)
inactive: [1] -0.004 | [2] -0.015 | [3] -0.042 | [4] 0.052 | [5] 0.043 | [6] -0.062 | [7] 0.059 | [8] 0.025 | [9] 0.004 | [10] -0.08

NPTN (UniProt Q9Y639)
Chain of UniProt Q9Y639 (Q9Y639 whole entry, looked up): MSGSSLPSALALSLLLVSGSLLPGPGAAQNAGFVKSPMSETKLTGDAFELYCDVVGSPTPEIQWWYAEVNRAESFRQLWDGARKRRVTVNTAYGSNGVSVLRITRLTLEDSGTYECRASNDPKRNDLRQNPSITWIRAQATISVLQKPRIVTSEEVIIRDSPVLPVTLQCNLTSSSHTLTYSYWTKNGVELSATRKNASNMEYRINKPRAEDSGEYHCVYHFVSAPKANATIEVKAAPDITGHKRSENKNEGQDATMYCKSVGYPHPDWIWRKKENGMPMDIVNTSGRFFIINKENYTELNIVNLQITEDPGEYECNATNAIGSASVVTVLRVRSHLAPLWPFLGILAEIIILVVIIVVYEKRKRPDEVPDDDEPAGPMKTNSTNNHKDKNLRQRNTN
inactive: [1] -0.029 | [2] 0.005 | [3] -0.06 | [4] -0.025 | [5] -0.009 | [6] -0.038 | [7] 0.043 | [8] 0.031 | [9] 0.004 | [10] 0.002

OSBPL6 isoform 5 (UniProt Q9BZF3)
inactive: [1] 0.281 | [2] 0.018 | [3] -0.082 | [4] -0.045 | [5] 0.036 | [6] -0.07 | [7] -0.003 | [8] 0.122 | [9] 0.007 | [10] -0.238

NSL1 (UniProt Q96IY1)
Chain of UniProt Q96IY1 (Q96IY1 whole entry, looked up): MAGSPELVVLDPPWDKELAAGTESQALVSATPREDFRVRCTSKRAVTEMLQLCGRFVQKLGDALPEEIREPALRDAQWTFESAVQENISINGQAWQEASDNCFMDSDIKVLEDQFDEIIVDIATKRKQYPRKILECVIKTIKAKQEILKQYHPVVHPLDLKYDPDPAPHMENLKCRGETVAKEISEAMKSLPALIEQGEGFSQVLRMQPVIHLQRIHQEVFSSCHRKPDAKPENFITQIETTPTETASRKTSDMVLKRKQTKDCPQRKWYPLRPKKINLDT
inactive: [1] -0.018 | [2] 0.005 | [3] -0.01 | [4] -0.014 | [5] 0 | [6] -0.009 | [7] 0.024 | [8] -0.003 | [9] 0.01 | [10] -0.007

OTC (UniProt P00480)
inactive: [1] -0.105 | [2] -0.023 | [3] -0.347 | [4] -0.159 | [5] 0.106 | [6] -0.492 | [7] 0.054 | [8] -0.055 | [9] 0.071 | [10] -0.075

NUSAP1 (UniProt Q9BXS6)
inactive: [1] -0.001 | [2] 0.004 | [3] 0.045 | [4] -0.009 | [5] -0.047 | [6] 0.038 | [7] -0.016 | [8] -0.024 | [9] 0.002 | [10] -0.055

NEBL isoform 2 (UniProt O76041)
inactive: [1] -0.022 | [2] -0.001 | [3] -0.029 | [4] 0.015 | [5] -0.072 | [6] 0.012 | [7] -0.021 | [8] -0.017 | [9] -0.027 | [10] -0.007
